Measurements reported in PubChem BioAssay AID588727 (Southern Research Specialized Biocontainment Screening …, 2011).
The campaign covered roughly 350,000 compounds. About 450 (0.13%) were called active. The rule behind the calls is not given here. Not all results are given here. Measured potencies and affinities stand elsewhere.

Experiment: inhibitors of VEEV TC-83 cytopathic effect, confirmation, Vero cells (AID 588727)
Conditions: VEEV TC-83 cytopathic effect inhibition, at 20 µM
[1] = stronger effect = higher value unless noted
[2] = measured here: 10K pilot screen inhibition, stronger effect = higher value

## Cc1ccc2oc(=O)cc(/C=C/c3ccccc3)c2c1
[1]
  inhibition: 0.72% (inactive)

## Cc1ccccc1C(=O)NN1C(=O)CSC1=S
[1]
  inhibition: 0.35% (inactive)

## CCc1ccc(C2CC(=O)N(c3cccc(F)c3)C3=C2C(=O)OC3)cc1 (stereo not drawn)
[1]
  inhibition: inactive

## COc1ccc(CNC(=O)[C@H](Cc2c[nH]c3ccccc23)NC(=O)[C@@H]2Cc3ccccc3CN2)cc1
[1]
  inhibition: inactive

## COc1ccccc1CNC(=O)[C@H](Cc1c[nH]c2ccccc12)NC(=O)[C@@H]1Cc2ccccc2CN1
[1]
  inhibition: 0.04% (inactive)

## Cc1ccc(NC(=O)[C@H](NC(=O)[C@@H]2Cc3ccccc3CN2)c2ccccc2)c(C)c1
[1]
  inhibition: 1.71% (inactive)

## CC(C)C[C@H](NC(=O)[C@@H]1Cc2ccccc2CN1)C(=O)Nc1ccc(C(C)C)cc1
[1]
  inhibition: 0.75% (inactive)

## Cc1cc(C)cc(NC(=O)[C@H](Cc2c[nH]c3ccccc23)NC(=O)[C@@H]2Cc3ccccc3CN2)c1
[1]
  inhibition: 0.29% (inactive)

## Cc1cccc(NC(=O)[C@@H](CC(C)C)NC(=O)[C@@H]2Cc3ccccc3CN2)c1
[1]
  inhibition: inactive

## Cc1ccc(NC(=O)[C@H](Cc2ccccc2)NC(=O)[C@@H]2Cc3ccccc3CN2)c(C)c1
[1]
  inhibition: 1.94% (inactive)

## CC(NC(=O)[C@H](Cc1c[nH]c2ccccc12)NC(=O)[C@@H]1Cc2ccccc2CN1)c1ccccc1 (stereo partly drawn)
[1]
  inhibition: inactive

## O=C(O)c1cc(S(=O)(=O)Nc2cccc(S(=O)(=O)N3CCCC3)c2)ccc1Cl
[1]
  inhibition: 0.74% (inactive)

## Cc1ccc(C(=O)Nc2cccnc2Oc2ccc(Cl)cc2)cc1
[1]
  inhibition: 7.89% (inactive)

## O=C(O)c1ccc(Cl)c(S(=O)(=O)N(Cc2ccccc2)c2ccccc2Cl)c1
[1]
  inhibition: inactive

## CCC(O)CC(C(=O)NNc1ccccc1)C(=O)NNc1ccccc1 (stereo not drawn)
Higher = more active
  inhibition: 1.75% (inactive)
[2]
  inhibition: 1.77%

## COc1ccc(OCc2cc(/C=N\NC(=O)c3ccccc3)ccc2OC)cc1
[1]
  inhibition: 7.93% (inactive)

## COc1cccc(NC(=O)[C@H](CC(C)C)NC(=O)[C@@H]2Cc3ccccc3CN2)c1
[1]
  inhibition: 0.34% (inactive)

## COc1cccc(NC(=O)[C@H](Cc2ccccc2)NC(=O)[C@@H]2Cc3ccccc3CN2)c1
[1]
  inhibition: 2.9% (inactive)

## Fc1ccccc1CSc1ncnc2c1ncn2C1CCCCO1 (stereo not drawn)
[1]
  inhibition: 4.89% (inactive)

## c1ccc(CSc2ncnc3c2ncn3C2CCCCO2)cc1 (stereo not drawn)
[1]
  inhibition: 4.13% (inactive)

## CCOC(=O)C1CCC(=O)C1 (stereo not drawn)
[1]
  inhibition: 0.89% (inactive)

## Cn1c(CN2CCCCC2)nc2cc(NS(=O)(=O)c3ccc(F)cc3)ccc21
[1]
  inhibition: 0.17% (inactive)

## C#CCN(C[C@@H]1[C@@H](OC(=O)NC2CC2)[C@@H](OC(=O)NC2CC2)Cn2c(=O)ccc(=O)n21)S(=O)(=O)c1ccc(C)cc1
[1]
  inhibition: 0.49% (inactive)

## C#CCN(C[C@@H]1[C@@H](OC(=O)Nc2cccs2)[C@@H](OC(=O)Nc2cccs2)Cn2c(=O)n(CCCCCC)c(=O)n21)S(=O)(=O)c1ccc(C)cc1
[1]
  inhibition: inactive

## COc1ccc(-c2c3c(=O)n(C)c(=O)n(C)c3cn2Cc2cccnc2)cc1
Higher = more active
  inhibition: 1.95% (inactive)
[2]
  inhibition: 1.55%

## CC(C)=CCN1CCN(Cc2coc3ccc(C)cc3c2=O)CC1CCO (stereo not drawn)
[1]
  inhibition: 0.54% (inactive)

## Cc1ccc2nc(NC(=O)Cn3nc(C)c([N+](=O)[O-])c3C)sc2c1
[1]
  inhibition: 5.1% (inactive)

## CN1CCN(C(=O)N2c3ccccc3C=Cc3ccccc32)CC1
[1]
  inhibition: 0.28% (inactive)

## CN(C)CCCNC(=O)c1cc2sc3ccccc3c2s1
[1]
  inhibition: 0.94% (inactive)

## COCCNC(=O)c1cc2sc3ccccc3c2s1
[1]
  inhibition: 3.33% (inactive)

## O=C1/C(=C/c2cccs2)SC(=S)N1CC(=O)N1CCCCC1CCO (stereo not drawn)
[1]
  inhibition: 2.22% (inactive)

## COC(=O)C/C=C/N(Cc1ccccc1OC)S(=O)(=O)CCl
[1]
  inhibition: inactive

## CN(C)c1ccc(NC2=C(Cl)C(=O)c3ccccc3C2=O)cc1
[1]
  inhibition: 2.81% (inactive)

## COc1ccc(NC2=C(NC(C)=O)C(=O)c3ccccc3C2=O)cc1
[1]
  inhibition: inactive

## O=C(Nc1ccc2ccccc2c1)c1ccccc1[N+](=O)[O-]
[1]
  inhibition: 0.3% (inactive)

## O=C(NC(=S)NCCN1CCOCC1)c1cccc(Cl)c1
[1]
  inhibition: 2.05% (inactive)

## O=S(=O)(NCC1CN(S(=O)(=O)c2c(F)cccc2F)C1)c1ccc2c(c1)OCCO2
[1]
  inhibition: 0.08% (inactive)

## CC(=O)c1ccc(Nc2nc(=O)c3cccnc3s2)cc1
[1]
  inhibition: 2.57% (inactive)

## Cc1ccc(Nc2nc(=O)c3cccnc3s2)cc1
[1]
  inhibition: inactive

## COc1ccc(OC)c(Nc2nc(=O)c3cccnc3s2)c1
[1]
  inhibition: 4.47% (inactive)

## CC(=O)c1cccc(Nc2nc(=O)c3cccnc3s2)c1
[1]
  inhibition: 3.68% (inactive)

## COCOCCn1cc(CN2CCS(=O)(=O)N(Cc3ccc(-c4cccc(CO)c4)cc3)C(CC(C)C)C2=O)nn1 (stereo not drawn)
[1]
  inhibition: 6.1% (inactive)

## CCOC(=O)[C@@H]1[C@H]2COc3ccc(Br)cc3[C@@H]2N2C(=O)N(c3cccc(Cl)c3)C(=O)[C@]12C
[1]
  inhibition: inactive

## CCOC(=O)C1=C(N)c2ccccc2CC1C(C)C (stereo not drawn)
[1]
  inhibition: inactive

## CCOC(=O)C1=C(NC(=S)NC(=O)c2ccccc2)c2ccccc2CC1(C)CC (stereo not drawn)
Higher = more active
  inhibition: 11.4% (inactive)
[2]
  inhibition: 20.8%

## Cc1ccc(C)c(CN2C(=O)c3ccccc3S(=O)(=O)c3ccc(C(=O)N4CCN(C)CC4)cc32)c1
[1]
  inhibition: 0.5% (inactive)

## CN1CCN(C(=O)c2ccc3c(c2)N(Cc2cccc(Cl)c2)C(=O)c2ccccc2S3(=O)=O)CC1
[1]
  inhibition: inactive

## Cc1ccc(C(=O)N2CCN(c3ccccn3)CC2)cc1C
[1]
  inhibition: 1.05% (inactive)

## O=C(c1ccc2c(c1)N(Cc1ccc(F)cc1)C(=O)c1ccccc1S2(=O)=O)N1CCN(c2ccccn2)CC1
[1]
  inhibition: 8.23% (inactive)

## CC(=O)C(=Nc1cccc(Cl)c1)NNc1ccccc1C
[1]
  inhibition: inactive

## CC(=O)Nc1ccc(C(=O)OCC(=O)c2cccc([N+](=O)[O-])c2)cc1
[1]
  inhibition: 0.91% (inactive)

## O=C(C[n+]1cccc(NC(=O)c2ccccc2)c1)c1cccc([N+](=O)[O-])c1
[1]
  inhibition: inactive

## CCOC(=O)C1=C(COC(=O)c2cccc(NC(C)=O)c2)NC(=O)NC1C (stereo not drawn)
[1]
  inhibition: 1.96% (inactive)

## CCOC(=O)Cn1c(S(=O)(=O)Cc2cccc(F)c2)nc(-c2ccccc2)c1-c1ccccc1
[1]
  inhibition: 3.2% (inactive)

## CCOC(=O)Cn1c(S(=O)(=O)Cc2ccc(F)cc2)nc(-c2ccccc2)c1-c1ccccc1
[1]
  inhibition: 5.03% (inactive)

## C#CCn1c(S(=O)(=O)Cc2ccccc2Cl)nc(-c2ccccc2)c1-c1ccccc1
[1]
  inhibition: 1.45% (inactive)

## C#CCn1c(S(=O)(=O)Cc2ccc(OC)cc2)nc(-c2ccccc2)c1-c1ccccc1
[1]
  inhibition: 0.79% (inactive)

## COC(=O)c1ccccc1-c1ccc(/C=N/Nc2nc(N3CCCC3)nc(N3CCCC3)n2)o1
[1]
  inhibition: 9.1% (inactive)

## COc1ccc(S(=O)(=O)N2CCCc3ccccc32)cc1OC
[1]
  inhibition: inactive

## Cc1c(OCC(=O)N(C)C)ccc2c(-c3ccccc3)cc(=O)oc12
[1]
  inhibition: 2.42% (inactive)

## Cn1cccc1C(=O)NC(=O)COC(=O)c1ccc(S(C)(=O)=O)cc1
[1]
  inhibition: 1.82% (inactive)

## CCOC(=O)c1cc(-c2ccccc2)sc1NC(=O)C(C)(C)C
[1]
  inhibition: 0.72% (inactive)

## O=C(Nc1sc(-c2ccccc2)cc1C(=O)O)c1ccccc1
[1]
  inhibition: inactive

## COC(=O)C1=C(CSCc2ccccc2)NC(=O)NC1c1cc(C)ccc1C (stereo not drawn)
[1]
  inhibition: 1.95% (inactive)

## CNC(=S)Nc1ccc(-c2nc3ccc(C)cc3s2)cc1
[1]
  inhibition: 5.72% (inactive)

## CCC(C)(C)NC(=S)Nc1ccc(-c2nc3ccc(C)cc3s2)cc1
[1]
  inhibition: 1.78% (inactive)

## CCOC(=O)c1c(C)oc(NC(=O)CCl)c1C(=O)OCC
[1]
  inhibition: 1.19% (inactive)

## Cc1cc(C(=O)Nc2c(C)nn(Cc3ccccc3Cl)c2C)no1
[1]
  inhibition: 1.51% (inactive)

## Cc1nn(Cc2ccc(Cl)cc2)c(C)c1NC(=O)c1cc(C(C)C)on1
[1]
  inhibition: 0.91% (inactive)

## CNC(=O)c1cc(S(=O)(=O)Nc2ccc3c(c2)OCCO3)ccc1C
[1]
  inhibition: 0.34% (inactive)

## C#CCOCCOCCOCCNc1nc(OC)nc(N2CCN(C(=O)[C@H](CCC(=O)O)n3cc(C(N)CO)nn3)CC2)n1 (stereo partly drawn)
[1]
  inhibition: 1.77% (inactive)

## CN1CCN(CC(=O)Nc2cc(N3CCOCC3)ccc2[N+](=O)[O-])CC1
[1]
  inhibition: 0.32% (inactive)

## Cc1c(CCO)c(=O)[nH]n1S(=O)(=O)c1ccc(F)cc1
[1]
  inhibition: inactive

## Cc1c(CCO)c(=O)[nH]n1C(=O)c1ccc(F)cc1
[1]
  inhibition: 0.71% (inactive)

## CC1=CC(C)(C)N2C(=O)C3(NCCc4c3[nH]c3ccccc43)c3cccc1c32 (stereo not drawn)
[1]
  inhibition: 0.24% (inactive)

## CN1C(=O)C2(NCCc3c2[nH]c2ccccc32)c2ccccc21 (stereo not drawn)
[1]
  inhibition: 1.48% (inactive)

## Cn1cc([N+](=O)[O-])c(C(=O)Nc2ccc(C(=O)N3CCCCC3)cc2)n1
[1]
  inhibition: 10.8% (inactive)

## Cc1nn(C)c(C(=O)Nc2ccn(C34CC5CC(CC(C5)C3)C4)n2)c1[N+](=O)[O-]
[1]
  inhibition: 0.3% (inactive)

## CCn1cc([N+](=O)[O-])c(C(=O)Nc2ccn(C34CC5CC(CC(C5)C3)C4)n2)n1
[1]
  inhibition: 0.69% (inactive)

## Cn1ncc([N+](=O)[O-])c1C(=O)Nc1ccc(C2CCCCC2)cc1
[1]
  inhibition: 2.86% (inactive)

## CCOc1ccc(S(=O)(=O)N2CCCCC2)cc1NC(=O)C1=COCCO1
[1]
  inhibition: 10.1% (inactive)

## O=C1NC2=C(C(=O)CCC2)C(c2ccc([N+](=O)[O-])cc2)N1 (stereo not drawn)
[1]
  inhibition: inactive

## CN(CC(=O)Nc1ccccc1Br)C(=O)c1cccc(S(=O)(=O)N2CCc3ccccc32)c1
[1]
  inhibition: 7.03% (inactive)

## COc1ccccc1N1CCN(C(=O)c2cccc(S(=O)(=O)N3c4ccccc4CC3C)c2)CC1 (stereo not drawn)
[1]
  inhibition: 5.41% (inactive)

## COc1cc2c(cc1OC)CN(C(=O)c1cccc(S(=O)(=O)N(C)C)c1)CC2
[1]
  inhibition: 1.42% (inactive)

## COc1ccc(N2CCN(C(=O)c3cccc(S(=O)(=O)N4CCc5ccccc54)c3)CC2)cc1
[1]
  inhibition: 4.71% (inactive)

## CC(=O)N1CCN(C(=O)c2cccc(S(=O)(=O)N3c4ccccc4CC3C)c2)CC1 (stereo not drawn)
[1]
  inhibition: inactive

## NS(=O)(=O)c1ccc(CNC(=O)c2cccc(S(=O)(=O)N3CCc4ccccc43)c2)cc1
[1]
  inhibition: 2.16% (inactive)

## O=C(c1cccc(S(=O)(=O)N2CCc3ccccc32)c1)N1CCOCC1
[1]
  inhibition: 1.59% (inactive)

## O=C(c1cccc(S(=O)(=O)N2CCc3ccccc32)c1)N1CCc2ccccc2C1
[1]
  inhibition: 6.28% (inactive)
